Measles CPE – protection of cells from measles virus. 140,000 tested, 1.5% active. Measles virus-infected cells, CPE protection, absorbance. protection (pct of control), % at 4 µM; in the data active = protection mostly above about 24%, no sharp cut-off; inactive = mostly below about 26%
CYP2C19 activ – cytochrome P450 2C19 (human) activation; P33261; 96,000 tested, under 10 active; AID 1025; activation factor at 5 µM; recombinant CYP2C19, luciferin-H EGE luminescence; hits give high values; 0 = fully inhibited enzyme, 1 = untreated enzyme;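 active = activation factor of at least 2 at 5 µM in the primary screen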
Target sequence (P33261 whole entry, looked up): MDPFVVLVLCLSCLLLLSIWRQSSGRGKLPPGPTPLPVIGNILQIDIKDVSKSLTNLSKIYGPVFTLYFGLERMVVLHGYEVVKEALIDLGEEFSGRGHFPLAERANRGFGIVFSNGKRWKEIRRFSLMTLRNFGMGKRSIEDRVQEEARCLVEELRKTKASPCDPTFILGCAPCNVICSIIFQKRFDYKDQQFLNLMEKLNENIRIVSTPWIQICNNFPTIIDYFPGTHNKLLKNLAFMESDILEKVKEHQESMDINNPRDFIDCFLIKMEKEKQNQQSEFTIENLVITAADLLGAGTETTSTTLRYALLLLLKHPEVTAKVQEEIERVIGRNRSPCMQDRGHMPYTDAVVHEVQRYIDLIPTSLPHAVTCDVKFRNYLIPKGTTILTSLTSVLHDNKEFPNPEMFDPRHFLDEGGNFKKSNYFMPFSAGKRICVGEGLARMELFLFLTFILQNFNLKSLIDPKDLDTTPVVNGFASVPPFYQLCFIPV
CYP2C19 inh – human CYP2C19 inhibition | P33261 | 96,000 tested, 21% active | AID 778 | CYP2C19 Supersomes, luciferin-H EGE luminescence, 30 min | inhibition, % at 5 µM;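 active = CYP2C19 inhibition above a set limit at 5 µM in the primary screen, cut at about 50% in these data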
CYP2C9 inhib – blocks human cytochrome P450 2C9. CYP2C9 Supersomes, luciferin-H conversion, luminescence. inhibition, % at 5 µM. 96,000 tested, 20% active. AID 777;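 active = blocking of liver enzyme CYP2C9 beyond about 50% at 5 µM, limit read from the data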
CYP2C9 activ – activators of human CYP2C9; recombinant CYP2C9, luciferin-H conversion, luminescence; hits give high values; factor 1 = untreated enzyme, 0 = blocked; activation factor at 5 µM; 96,000 tested, 1.4% active; AID 1024;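 active = activation factor of 2 or more for CYP2C9 at a 5 µM dose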
Each line names hits and unclear results; the compound was inactive in the other large screens. The list is not random: actives were taken first. Their share in the collection is about 22%.

CCOC(=O)NC(c1ccccc1)C1CCCCC1=O (stereo not drawn)	none
CC1(C)CC(CCN(Cc2ccccc2)C(=O)c2ccco2)(c2ccccc2)CCO1 (stereo not drawn)	none (no result: CYP2C19 activ, CYP2C19 inh, CYP2C9 inhib, CYP2C9 activ)
Cc1ccc(C(=O)N/C(=C\c2cccnc2)c2nc3ccccc3[nH]2)cc1	none (no result: CYP2C19 activ, CYP2C19 inh, CYP2C9 inhib, CYP2C9 activ)
CS(=O)(=O)N(CC(=O)N1CCN(C(c2ccccc2)c2ccccc2)CC1)C1CCCCC1	none
CC(C)NS(=O)(=O)c1ccc(OCC(=O)Nc2ccc3c(c2)OCO3)c(Cl)c1	none
Cc1ccc(S(=O)(=O)CC(c2ccccc2)N2CCOCC2)cc1 (stereo not drawn)	CYP2C19 inh 56.8
C/C(=N\NC(=O)c1ccc(C)cc1C)c1ccc(-n2ccnc2)cc1	none (no result: CYP2C19 activ, CYP2C19 inh, CYP2C9 inhib, CYP2C9 activ)
O=S(=O)(c1ccc(F)c2ccccc12)N1CCCCC1	CYP2C9 activ 4.7
CCCSC1=C(C#N)C(c2ccc(Cl)cc2Cl)CC(=O)N1 (stereo not drawn)	CYP2C9 inhib 67
CCCCOC(=O)Nc1nnc(SCCOc2ccc(C)cc2)s1	none (no result: CYP2C19 activ, CYP2C19 inh, CYP2C9 inhib, CYP2C9 activ)
CNc1oc(-c2ccc(OCc3ccccc3)cc2)nc1C#N	CYP2C9 activ 2.2
CCN(CC)CC(=O)Nc1ccc2c(c1)N(C(=O)CN(CC)CC)c1ccccc1CC2	CYP2C9 inhib 70
CCCCN(CC)CCNc1c(NC2CCN(C(=O)OCC)CC2)c(=O)c1=O	CYP2C9 inhib 66
COc1ccccc1C1NC(=O)CS1 (stereo not drawn)	none
COc1ccc(Nc2nc(N)nc(CN3CCN(c4ccccn4)CC3)n2)cc1	none
COc1ccccc1NC(=O)C(CC(C)C)NC(=O)C1CCCCC1 (stereo not drawn)	CYP2C19 inh 51
O=C(NCc1ccc2c(c1)OCO2)c1cccc(Cl)c1	CYP2C19 inh 98
COc1ccc(-c2cc(=O)c3ccccc3s2)cc1	CYP2C9 inhib 64
O=C(OCc1ccc(Cl)c(Cl)c1)c1ccccn1	CYP2C19 inh 96, CYP2C9 inhib 53
CCOC(=O)C1=NN(c2cccc(Cl)c2)C2=NC(C)=C(C(=O)OC)C(c3cccs3)N12 (stereo not drawn)	none (no result: CYP2C19 activ, CYP2C19 inh, CYP2C9 inhib, CYP2C9 activ)
COc1ccccc1C(=O)Nc1ncc2c(n1)CC(c1ccco1)CC2=O (stereo not drawn)	CYP2C19 inh 56.1
O=C(/C=C/c1cc([N+](=O)[O-])ccc1OC(F)F)Nc1cccc2ccccc12	none (no result: CYP2C19 activ, CYP2C19 inh, CYP2C9 inhib, CYP2C9 activ)
Cc1nc(C)c(C(=O)OCC(=O)N2CCN(c3ccccc3)CC2)s1	none
Cc1ccc(S(=O)(=O)N2CCCCC2C(=O)N2CCN(Cc3ccccc3)CC2)cc1 (stereo not drawn)	CYP2C19 inh 85, CYP2C9 activ 2.9
Cc1ccc(NC(=O)CS(=O)CC(=O)Nc2cccc(C)c2C)cc1F (stereo not drawn)	none
CCOc1ccc2nc(SCC(=O)NCc3ccc4c(c3)OCO4)[nH]c2c1	CYP2C9 inhib 68
CCOC(=O)CN(C(=O)CN1CCC(n2nnc3cc(C)ccc32)CC1)c1ccccc1	CYP2C9 inhib 55
CCCC(=O)c1cc(F)c(N2CCN(S(=O)(=O)c3ccccc3)CC2)cc1C	none
CN(c1ccccc1C(=O)Nc1ccc2c(c1)OCO2)S(C)(=O)=O	none (no result: CYP2C19 activ, CYP2C19 inh, CYP2C9 inhib, CYP2C9 activ)
Cc1nc2sc3c(c2c(=O)o1)CCCC3	none
CCCCn1c(=O)c2ccccc2c2ccccc2c1=O	CYP2C19 inh 82, CYP2C9 inhib 72
CCOC(=O)NC(=O)CSc1nnc(C)s1	none
COc1ccc(C2c3c(oc4ccccc4c3=O)C(=O)N2Cc2ccncc2)cc1 (stereo not drawn)	CYP2C9 inhib 59.0
COc1ccc(C(=O)N(CCCO)Cc2cc3c(C)ccc(C)c3[nH]c2=O)cc1OC	none
CC(C)(C)OC(=O)NCCc1nnc(SCC(=O)c2ccc(Cl)cc2)o1	CYP2C19 inh 77, CYP2C9 inhib 70
CC1=NN(C(=O)c2ccc(Br)cc2)C(O)(C(F)(F)OC(F)(F)F)C1 (stereo not drawn)	CYP2C19 inh 53
COc1cc(OC)cc(C(=O)NC(=S)Nc2ccc3c4c(cccc24)CC3)c1	none
CCCc1[nH]nc2c1C(c1ccoc1)C(C#N)=C(N)O2 (stereo not drawn)	none (no result: CYP2C19 activ, CYP2C19 inh, CYP2C9 inhib, CYP2C9 activ)
CC(C)COC(=O)n1c(=O)oc2cc(S(=O)(=O)N3CCCCC3)ccc21	none
COc1ccc(CNC(=O)COC(=O)c2cc(-c3ccc(Cl)s3)nc3ccccc23)cc1	none
CCOc1ccc(N2C(=O)Nc3ccccc3C2(O)C(=O)NCc2ccc3c(c2)OCO3)cc1 (stereo not drawn)	CYP2C9 activ 2.4
CCC(=O)Nc1cccc(NC(=O)CSc2nnnn2Cc2ccccc2)c1	CYP2C9 inhib 53
COC(=O)C1C2C=CC3(CN(C(C)c4ccc(OC)cc4)C(=O)C13)O2 (stereo not drawn)	none
COc1cc(C(=O)Nc2ccc(S(=O)(=O)N3CCc4ccccc43)cc2)cc(OC)c1OC	CYP2C9 inhib 91
Cn1c(=O)oc2cc(S(=O)(=O)N3CCN(c4ccccc4)CC3)ccc21	none
CCCn1c(SCc2ccc(Cl)cc2)nc2c1c(=O)[nH]c(=O)n2C	CYP2C19 inh 67
O=C(O)CN1C(=O)Nc2ccc(Br)cc2C1c1ccccc1 (stereo not drawn)	Measles CPE 39
CCCc1cc(C(=O)N/N=C/c2ccc(C)o2)c2ccccc2n1	CYP2C9 inhib 64.1
CCOC(=O)c1c(NC(=O)C(C)N2CCN(C(=O)c3ccco3)CC2)sc2c1CCCC2 (stereo not drawn)	CYP2C19 inh 77, CYP2C9 inhib 100
Cc1ccc(C(c2sc3nc(C)nn3c2O)N2CCOCC2)cc1 (stereo not drawn)	none
CCOC(=S)SCC(=O)N1CCc2ccccc2C1C1C(=O)CCCC1=O (stereo not drawn)	none (no result: CYP2C19 activ, CYP2C19 inh, CYP2C9 inhib, CYP2C9 activ)
COc1cc(C2C3C(=O)N(c4ccc(F)cc4)C(=O)C3ON2c2ccccc2)ccc1O (stereo not drawn)	CYP2C9 inhib 53
COc1ccccc1N1CCN(C(=O)CCNS(=O)(=O)c2ccc(Br)s2)CC1	CYP2C9 inhib 80
COc1cc(C(C)=O)ccc1COc1ccc(C(=O)OC(C)C(=O)NC(N)=O)cc1OC (stereo not drawn)	none (no result: CYP2C19 activ, CYP2C19 inh, CYP2C9 inhib, CYP2C9 activ)
O=c1oc(-c2ccc(Br)o2)nc2ccccc12	CYP2C19 inh 77
COc1cccc(Nc2nc3ccccc3n2C(C)C)c1	none (no result: CYP2C19 activ, CYP2C19 inh, CYP2C9 inhib, CYP2C9 activ)
CC1CCCN(S(=O)(=O)c2ccc(Br)s2)C1 (stereo not drawn)	none (no result: CYP2C19 activ, CYP2C19 inh, CYP2C9 inhib, CYP2C9 activ)
COCCCNCCCCSc1ccc(Cl)cc1	none (no result: CYP2C19 activ, CYP2C19 inh, CYP2C9 inhib, CYP2C9 activ)
COc1cccc(-c2cc(C(=O)Nc3c(C)nn(Cc4ccccc4C)c3C)no2)c1	none
O=C(Cn1cc([N+](=O)[O-])cn1)Nc1nc2ccccc2s1	none
CCOC(=O)c1c(C)c(C(=O)N2CCc3ccccc3C2)c(C)n1CC	CYP2C19 inh 86
Cc1ccc(NS(=O)(=O)c2ccc(OCC(=O)N3CCOCC3)cc2)cc1	CYP2C19 inh 56.8
CCOc1ccccc1NC(=O)c1ccc(Cl)c(NC(=O)CC(c2ccccc2)c2ccccc2)c1	CYP2C19 inh 51, CYP2C9 inhib 80
CCc1cc2c(=O)c(-c3cscn3)coc2cc1O	none
COc1ccccc1NS(=O)(=O)c1cccc(N=C2N=C(N)c3ccccc32)c1	none (no result: CYP2C19 activ, CYP2C19 inh, CYP2C9 inhib, CYP2C9 activ)
CC(=O)Nc1ccc(NC(=O)CSc2nccn2Cc2ccccc2)cc1	none
CCCc1cc(C(=O)NC2CCCC2)no1	none
O=[N+]([O-])c1cc(C(F)(F)F)ccc1NCCNC(=S)Nc1ccc(Cl)cc1	CYP2C9 inhib 68
O=C(Nc1ccc(C(F)(F)F)cc1)c1ccc2nc[nH]c2c1	none (no result: CYP2C19 activ, CYP2C19 inh, CYP2C9 inhib, CYP2C9 activ)
CCOc1cc(CNn2cnnc2)ccc1OCC(=O)NC1CCCCC1	CYP2C9 inhib 65
COc1ccc(N2C(=O)CC(N3CCN(c4ccc(S(C)(=O)=O)cc4)CC3)C2=O)cc1 (stereo not drawn)	none

High-throughput results as filed in PubChem.
